The list is not random: actives were taken first. Their share in the collection is about 4.5%.
TIM10 inh: growth inhibitors of TIM10 yeast strain; actives 1.4% (n = 330,000); inhibition, % at 10 µM; S. cerevisiae TIM10 strain growth, BacTiter-Glo luminescence, 24 h; AID 463195;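 active = inhibition of 40% or more at the single tested concentration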;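 also: wild-type TIM10 isogenic control strain grown at permissive 25 °C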
tim10-1 inh: inhibits growth of tim10-1 mutant yeast | S. cerevisiae tim10-1 ts strain growth, BacTiter-Glo, 24 h | inhibition, % at 20 µM | actives 2.2% (n = 330,000);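 active = inhibition of at least 40%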;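 also: mutant grown at 25 °C; 0% = DMSO wells with yeast and 100% = wells holding no yeast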
NALP3 yeast inh: blocks the NALP3 inflammasome reconstituted in yeast. inhibition, % at 10 µM. actives 0.39% (n = 330,000). Yeast reconstituted NLRP3/ASC/caspase-1, beta-gal luminescence, 24 h;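 active = inhibition of 50% or more; inactive = inhibition below 50%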;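 also: plate controls were induced DMSO wells for no effect and uninduced yeast grown without galactose for full effect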
PfHsp90 yeast 2: inhibits growth of yeast expressing Plasmodium falciparum Hsp90. S. cerevisiae expressing PfHsp90, BacTiter-Glo ATP, 48 h; yeast lacking PDR1 and PDR3 efflux regulators. inhibition, % at 9.4 µM. actives 0.32% (n = 310,000);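 active = every replicate shows inhibition above about 80%, whatever the replicate mean, limit read from the data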;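 also: 0% = DMSO neutral controls and 100% = 20 µM radicicol positive controls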
SKKanGAS inh: blocks kanamycin growth of S. pyogenes SKKanGAS strain. BacTiter-Glo, 6 h. inhibition, % at 7.5 µM. actives 1.3% (n = 300,000);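 active = mean replicate score, as percent of positive control median, at least 50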;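 also: strain carries kanamycin resistance gene driven by streptokinase promoter and grows in 40 µg/ml kanamycin; loss of luminescence reflects streptokinase promoter inhibition or plain growth inhibition; 0% = median of DMSO wells and 100% = positive control at its reference dose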
tim23-1 inh: inhibits growth of tim23-1 mutant yeast; inhibition, % at 20 µM; actives 1.3% (n = 330,000); S. cerevisiae tim23-1 growth, BacTiter-Glo luminescence, 24 h;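 active = growth inhibition of the mutant yeast at or above 50%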;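 also: temperature-sensitive mutant grown at 25 °C; plate controls were DMSO-treated mutant yeast for no effect and medium wells lacking yeast for full effect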
NALP3 yeast conf: NALP3 inhibition confirmation in yeast | actives 81% (n = 1,300) | inhibition, % at 10 µM | shares compounds with NALP3 yeast inh | AID 435006 | yeast expressing human NALP3, luminescence; in the data active = inhibition above about 48%
Casp1 ASC ctr: caspase-1-ASC yeast counter-screen hit | shares compounds with NALP3 yeast inh | yeast expressing Caspase-1-ASC, luminescence counter screen | inhibition, % at 10 µM | actives 66% (n = 1,000) | AID 488784
NALP3 retest: confirmation retest of NALP3 inhibitors in yeast. shares compounds with NALP3 yeast inh. yeast expressing human NALP3, luminescence read-out. inhibition, % at 10 µM. actives 53% (n = 1,000). AID 488794
* = called active by the depositor. Rule as the data show it, unless noted: active = inhibition above about 50%; inactive = the rest.

`Cc1nc(Cc2nnc(SC(C)C(=O)N3c4ccccc4NC(=O)C3(C)C)o2)cs1` (stereo not given) gave PfHsp90 yeast 2 1.7.
O=[N+]([O-])c1cc(Br)c(O)c(/C=N/Nc2nnnn2-c2cccc3ccccc23)c1 was read as TIM10 inh 9.6, tim10-1 inh 24.7, NALP3 yeast inh 52.4*, PfHsp90 yeast 2 -4.2, SKKanGAS inh 66.3*, tim23-1 inh 31.8 and NALP3 yeast conf 47.2*.
For CCC1Nc2ncnc(N3CCN(c4ccccn4)CC3)c2N(Cc2ccc(Cl)cc2)C1=O (stereo not given) the results were TIM10 inh 7.1, tim10-1 inh -7.0, NALP3 yeast inh 50.5*, PfHsp90 yeast 2 3.7, SKKanGAS inh 8.1, tim23-1 inh 20.5, NALP3 yeast conf 59.8*, Casp1 ASC ctr 37.8 and NALP3 retest 51.6*.
For Cc1c(C(=O)Nc2cc(F)cc(F)c2)cnn1-c1ccccc1 the results were TIM10 inh -2.0, tim10-1 inh 1.8, NALP3 yeast inh 71.2*, PfHsp90 yeast 2 7.5, SKKanGAS inh -4.7, tim23-1 inh 26.2, NALP3 yeast conf 76.2*, Casp1 ASC ctr 75.8* and NALP3 retest 69.8*.
`CCc1nnc(NC(=S)Nc2ccccc2)s1` gave TIM10 inh 14.8, tim10-1 inh 22.1, NALP3 yeast inh 54.7*, PfHsp90 yeast 2 7.9, SKKanGAS inh -3.4, tim23-1 inh -0.2 and NALP3 yeast conf 46.2.
Screening Cc1ccc(S(=O)(=O)c2ncccc2[N+](=O)[O-])cc1 returned TIM10 inh -16.5, tim10-1 inh 36.2, NALP3 yeast inh 57.9*, PfHsp90 yeast 2 23.2, SKKanGAS inh 0.4, tim23-1 inh 27.1, NALP3 yeast conf 68.7*, Casp1 ASC ctr 67.9* and NALP3 retest 57.9*.
`Fc1ccc2nc3c(nc2c1)CCCC3` gave TIM10 inh 10.0, tim10-1 inh -11.4, NALP3 yeast inh 11.1, PfHsp90 yeast 2 4.9, SKKanGAS inh 5.5 and tim23-1 inh -9.7.
Screening COc1cc(/C=N/NC(=O)C23CC4CC(CC(C4)C2)C3)cc(Br)c1O returned TIM10 inh 1.5, tim10-1 inh -5.0, NALP3 yeast inh 5.2, PfHsp90 yeast 2 -12.9, SKKanGAS inh 7.7 and tim23-1 inh 16.3.
O=C(Nc1cccnc1)c1cc(-c2ccccc2)on1 was read as TIM10 inh 6.5, tim10-1 inh -10.4, NALP3 yeast inh 50.2*, PfHsp90 yeast 2 -10.2, SKKanGAS inh -12.4, tim23-1 inh 7.4 and NALP3 yeast conf 39.8.
C=CCOc1ccc(/C=C/C(C)=N\O)cc1 was read as TIM10 inh -8.8, tim10-1 inh 2.6, NALP3 yeast inh 58.8*, PfHsp90 yeast 2 -41.3, SKKanGAS inh 10.5, tim23-1 inh 25.9, NALP3 yeast conf 67.5*, Casp1 ASC ctr 60.3* and NALP3 retest 46.9.
For CC1CCCN(C(=O)COC(=O)CNC(=O)c2sc3ccccc3c2Cl)C1 (stereo not given) the results were TIM10 inh 0.0, tim10-1 inh -8.3, NALP3 yeast inh 10.1, PfHsp90 yeast 2 -15.2 and tim23-1 inh 9.1.
For O=C(Cc1c[nH]c2ccccc12)N1CCc2ccccc21 the results were TIM10 inh 12.0, tim10-1 inh 19.9, NALP3 yeast inh 62.0*, PfHsp90 yeast 2 2.8, SKKanGAS inh 10.6, tim23-1 inh 14.0, NALP3 yeast conf 38.2, Casp1 ASC ctr 60.0* and NALP3 retest 59.8*.
Screening CC(C)n1ncc2c(C(=O)NCCc3ccc(F)cc3)cc(C3CC3)nc21 returned TIM10 inh -10.7, tim10-1 inh 30.4, NALP3 yeast inh 35.4, PfHsp90 yeast 2 -2.8 and tim23-1 inh 30.6.
Screening COc1ncc(-c2ccc3c(c2)S(=O)(=O)c2cccc(C(=O)O)c2C3=O)cn1 returned TIM10 inh 1.4, tim10-1 inh 4.0, NALP3 yeast inh 11.7, PfHsp90 yeast 2 3.5 and tim23-1 inh -3.1.
`O=S(=O)(c1cccs1)N1CCN(c2ccc(Cl)cc2)CC1` gave TIM10 inh -14.3, tim10-1 inh 11.0, NALP3 yeast inh 58.5*, PfHsp90 yeast 2 9.5, SKKanGAS inh 7.8, tim23-1 inh 25.3, NALP3 yeast conf 63.3*, Casp1 ASC ctr 46.2 and NALP3 retest 37.4.
For COc1ccc(NC(=O)C/C(C)=N/NC(=O)C2CCCCC2)c([N+](=O)[O-])c1 the results were TIM10 inh 4.8, tim10-1 inh 18.4, NALP3 yeast inh 27.6, PfHsp90 yeast 2 38.3, SKKanGAS inh -0.7 and tim23-1 inh 27.9.
Screening COc1ccc(C(CNC(=O)c2cccc(S(=O)(=O)N(C)c3ccccc3)c2)N2CCCC2)cc1 (stereo not given) returned TIM10 inh 2.0, tim10-1 inh 15.6, NALP3 yeast inh 11.3, PfHsp90 yeast 2 -56.4 and tim23-1 inh 27.4.
Screening COc1ccc(NC(=O)C2CCCN(S(=O)(=O)c3ccccc3)C2)c(OC)c1 (stereo not given) returned TIM10 inh 12.4, tim10-1 inh 23.1, NALP3 yeast inh -10.5, PfHsp90 yeast 2 3.5, SKKanGAS inh -6.3 and tim23-1 inh 34.2.
For C[C@H](CCC(=O)O)[C@H]1CC[C@H]2[C@@H]3CC[C@@H]4C[C@H](O)CC[C@]4(C)[C@H]3CC[C@]12C the results were TIM10 inh 2.8, tim10-1 inh 21.1, NALP3 yeast inh 71.9*, PfHsp90 yeast 2 8.0, tim23-1 inh 33.3, NALP3 yeast conf 77.5*, Casp1 ASC ctr 78.2* and NALP3 retest 61.5*.
For CC(C)N(Cc1ccccc1)S(=O)(=O)c1ccc(F)cc1 the results were TIM10 inh 35.1, tim10-1 inh 7.2, NALP3 yeast inh 51.0*, PfHsp90 yeast 2 24.3, SKKanGAS inh 4.0, tim23-1 inh 8.6, NALP3 yeast conf 55.7*, Casp1 ASC ctr 29.2 and NALP3 retest 30.7.
Screening O=C(CCS(=O)(=O)c1ccccc1)Nc1nc2cc3c(cc2s1)OCO3 returned TIM10 inh 1.2, tim10-1 inh 12.5, NALP3 yeast inh 15.2, PfHsp90 yeast 2 -2.7, SKKanGAS inh -4.1 and tim23-1 inh 13.1.
COc1ccc(NC(=O)Cc2ccc(Cl)cc2)cc1S(=O)(=O)N1CCCCC1 was read as TIM10 inh -20.7, tim10-1 inh -32.4, NALP3 yeast inh -6.3, PfHsp90 yeast 2 -15.2 and tim23-1 inh -12.7.
Cc1cccc(OCc2nc3ccccc3n2C)c1 was read as TIM10 inh -2.5, tim10-1 inh 0.4, NALP3 yeast inh 53.8*, PfHsp90 yeast 2 7.4, SKKanGAS inh 6.4, tim23-1 inh 14.4, NALP3 yeast conf 72.2*, Casp1 ASC ctr 54.9* and NALP3 retest 41.2.
Cc1ccc(N2CCN(S(=O)(=O)c3cccs3)CC2C)cc1 (stereo not given) was read as TIM10 inh 7.0, tim10-1 inh 17.1, NALP3 yeast inh 55.6*, PfHsp90 yeast 2 20.9, SKKanGAS inh 15.4, tim23-1 inh 46.3, NALP3 yeast conf 57.4*, Casp1 ASC ctr 57.0* and NALP3 retest 50.0.

Source: PubChem BioAssay
